# Sampled rows, rich in hits. Any-hit rate of the full collection: about 0.71%.
# TRb SRC2 PPI: qHTS for Inhibitors of the Interaction of Thyroid Hormone Receptor and Steroid Receptor Coregulator 2. Potency, µM (highest dose often 106 µM), actives largely listed as inhibitors. TRbeta-SRC2 peptide binding, fluorescence polarization; receptor liganded with 1 µM T3. actives 0.065% (n = 280,000). Thyroid hormone receptor beta (Homo sapiens), P10828; also: nearly all actives have a fitted effect of over 50% in size
# Target sequence (P10828 whole entry, looked up): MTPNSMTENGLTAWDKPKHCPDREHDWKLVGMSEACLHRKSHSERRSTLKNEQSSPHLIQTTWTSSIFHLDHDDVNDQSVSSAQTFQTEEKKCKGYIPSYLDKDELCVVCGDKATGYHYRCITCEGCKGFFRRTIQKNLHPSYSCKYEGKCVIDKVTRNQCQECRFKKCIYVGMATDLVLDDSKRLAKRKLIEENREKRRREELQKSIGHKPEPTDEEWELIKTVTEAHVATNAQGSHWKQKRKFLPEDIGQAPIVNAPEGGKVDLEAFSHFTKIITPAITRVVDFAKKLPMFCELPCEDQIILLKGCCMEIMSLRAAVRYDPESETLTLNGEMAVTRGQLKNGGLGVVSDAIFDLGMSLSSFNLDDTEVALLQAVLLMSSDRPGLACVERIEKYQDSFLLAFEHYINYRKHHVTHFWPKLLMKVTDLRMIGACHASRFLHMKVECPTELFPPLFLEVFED
#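 Binding of a 20-amino-acid Texas Red SRC2 peptide (20 nM) to TRb ligand-binding domain (0.6 uM) with agonist T3 at 1 uM was followed by fluorescence polarization after a 5 hr room-temperature incubation.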
# BLM inh: qHTS Assay for Inhibitors of Bloom's syndrome helicase (BLM). AID 2528, 2010. actives 0.2% (n = 350,000). Potency, µM (series often up to 56.1 µM), most hits filed as inhibitors. recombinant BLM DNA unwinding, fluorescence dequenching. RecQ-like DNA helicase BLM (Homo sapiens), P54132; also: nearly all actives have a fitted effect of over 35% in size
# TR SRC2 fluor cs: Total Fluorescence Counterscreen for Inhibitors of the Interaction of Thyroid Hormone Receptor and Steroid Receptor Coregulator 2. TRb/SRC2 Texas Red total fluorescence interference. Potency, µM (top dose mostly 106 µM). actives 0.29% (n = 280,000); active = well fitted curve in either direction with a large enough effect; inconclusive = small, poorly fitted or top-dose-only effect
#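 Human TRb ligand-binding domain at 0.6 uM with 20 nM Texas Red SRC2 peptide in Tris buffer containing 1 uM T3 and 5% DMSO, incubated with compound 5 h at ambient temperature. Total fluorescence (555/632 nm) calculated as parallel + 2 × perpendicular.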
# RECQ1 inh: qHTS Assay for Inhibitors of RecQ-Like Dna Helicase 1 (RECQ1). ATP-dependent DNA helicase Q1 (Homo sapiens), P46063. RECQ1 DNA unwinding, red fluorescence kinetic read. Potency, µM (top dose mostly 57.3 µM), most hits filed as inhibitors. actives 0.54% (n = 240,000); also: nearly all actives have a fitted effect of over 30% in size
#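 50 nM RECQ1T1 preincubated 15 min with compound in Tris pH 8.0 buffer with MgCl2, DTT, Tween-20 and 2.5 ug/ml poly(dI-dC); started with 200 nM TAMRA/BHQ-2 forked duplex and 2 mM ATP. Unwinding read as fluorescence (525/598 nm), two reads 2 h apart.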
# RGS12 GoLoco inh: qHTS Assay for Inhibitors of RGS12 GoLoco Motif Activity (Red Fluorophore). AID 880, 2007. Gai1:RGS12 GoLoco peptide FP, rhodamine, 10 min. Potency, µM (top dose mostly 61.6 µM), usual class: inhibitors. actives 0.44% (n = 230,000); active = well fitted inhibition curve with a large enough effect, not every such curve was filed as active; inactive = no such curve, though single readings can be large or run the other way; also: nearly all actives have a fitted effect of over 30% in size
# ERG-DNA inh: qHTS for Small Molecule Inhibitors of the ERG Ets/DNA interaction. Transcriptional regulator ERG (Homo sapiens), P11308. fluorescence polarization, His-ERG Ets domain / labelled DNA. Potency, µM (doses to about 76.9 µM), usual class: inhibitors. actives 0.028% (n = 370,000); active = well fitted inhibition curve with a large enough effect in the polarisation, with a control signal flat; inconclusive = small, poorly fitted or top-dose-only effect, or effect the other way, or a change in a side signal; inactive = no such curve, though single readings can be large or run the other way; the % refers to the polarisation;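 also: polarization taken with two DNA probes labelled with fluorescein and Texas red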
#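 His-tagged ERG Ets domain (1 uM in the protein solution; 300mM KCl, 50mM Tris-HCl, 1mM EDTA, 1mM DTT, pH 7.5) received compound, then a probe mix of 5 nM fluorescein-DNA and 100nM Texas-615-DNA. Fluorescence polarization was read for both dyes.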
# Numbers stand for hits; – = inactive; ? = inconclusive; · = no result shown; ! = not confirmed by another sample; [ ] = another dose, or the depositor's remark. Unless noted, calls follow the shape of the dose curve; as a rule, active = well fitted curve in the direction sought with a large enough effect; inconclusive = small, poorly fitted or top-dose-only effect, or another doubt; inactive = no such curve, though single readings can be large; an effect the other way counts as inactive or inconclusive.
SMILES,TRb SRC2 PPI,BLM inh,TR SRC2 fluor cs,RECQ1 inh,RGS12 GoLoco inh,ERG-DNA inh
CCC(C(=O)O)C1CCC(C)C(C(C)C(O)C(C)C(=O)C(CC)C2OC3(C=CC(O)[C@@]4(CC[C@](C)(C5CC[C@@](O)(CC)C(C)O5)O4)O3)C(C)CC2C)O1 (some centres not stated),–,–,–,–,28µM,·
CCc1cc(C(=O)N=Nc2c(O)[nH]c3ccc([N+](=O)[O-])cc23)c2ccccc2n1,–,18µM,–,–,–,–
Cc1cc2oc3ccc(NCCCN4CCOCC4)cc3c(=O)c2cc1C,·,·,·,·,·,–
CCn1c(CCC(=O)O)nc2cc(S(=O)(=O)N3CCOCC3)ccc21,·,·,·,·,·,–
C[C@]12CC[C@@H]3c4ccc(O)cc4CC[C@H]3[C@@H]1CC[C@@H]2O,–,–,–,32µM!,–,–
COc1cccc(NC(=O)CC(C)S(=O)(=O)c2ccc3c(c2)NC(=O)CO3)c1 (configuration not stated),–,–,20µM[quencher],·,·,–
O[C@]1(c2ccccc2)c2ccccc2NC2=NCCN21,·,·,·,·,–[14.2 µM],·
CCCS(=O)(=O)N1CC(=O)N(c2cc(C)cc(C)c2)C(C)(C(=O)NC2CCCCCC2)C1 (configuration not stated),–,–,–,·,·,–
CCSc1ccc2cc(OC)ccc2[n+]1CC,–,–,–,–,2.5µM,–
CO[C@@]1(NC(=O)Cc2cccs2)C(=O)N2C(C(=O)O)=C(COC(N)=O)CSC21 (some centres not stated),–,–,–,–,–,·
CO/N=C(/C(=O)N[C@@H]1C(=O)N2C(C(=O)O)=C(CSc3nc(C)c(CC(=O)O)s3)CS[C@H]12)c1csc(N)n1,·,–,·,·,·,·
CC(N)(Cc1ccc(O)c(O)c1)C(=O)O (configuration not stated),–,?,–,3.2µM,–,·
Nc1ccc(O)c2c1C(=O)c1ccccc1C2=O,–,14µM,–,–,–,–
COc1ccc(C2c3sc(=O)[nH]c3SCC2C(N)=O)cc1 (configuration not stated),–,–,–,–,–,–
c1ccc(/C(=N/Nc2nc3ccccc3s2)c2ccccn2)cc1,·,·,·,·,–[14.2 µM],·
CC(CCO)Nc1nc2c(c(=O)n(C)c(=O)n2C)n1Cc1ccc(Br)cc1 (configuration not stated),–,–,0.0071µM[quencher],·,·,–
COc1cccc(/C=N/Nc2ncnc3c2[nH]c2ccc(C)cc23)c1OC,–,14µM,–,–,–,–
O=C1NC(=Nc2ccccc2)S/C1=C\C=C\c1ccco1,–,13µM,–,–,–,–
COc1ccc(Cn2c3nc4ccccc4nc3c3c(=O)n(Cc4ccco4)cnc32)cc1,–,–,–,28µM,–,·
Cn1c(=O)c2[nH]c(-c3ccccc3Cl)c(O)c2n(C)c1=O,–,–,–,–,2µM,–
CSCC[C@H](NC(=O)[C@H](CC(C)C)NC(=O)CNC(=O)[C@@H]1CCCN1C(=O)[C@H](Cc1ccccc1)NC(=O)[C@H](Cc1ccccc1)NC(=O)[C@H](CC(=O)O)NC(=O)[C@H](Cc1cnc[nH]1)NC(=O)[C@H](CCSC)NC(=O)[C@@H](N)CC(=O)O)C(N)=O,–,–,–,11µM,·,·
COc1ccc(NC(=O)Cn2c(=O)c3ccccc3n3nncc23)cc1Cl,–,–,–,·,·,–
CCCCCCCCCCCC(=O)N(C)CC(=O)O,–,·,–,·,·,·
N#Cc1c(N)sc2c1CCCCCC2,–,–,–,–,·,–
Cc1c(/C=N\NC(=O)C2COc3ccc(C(C)(C)C)cc3O2)c2ccccc2n1C (configuration not stated),–,–,–,28µM,–,–
SMILES,TRb SRC2 PPI,BLM inh,TR SRC2 fluor cs,RECQ1 inh,RGS12 GoLoco inh,ERG-DNA inh
CCOc1ccc(NC(=O)CSc2nccn2-c2cccc(C)c2C)cc1,–,–,–,·,·,–
CCCCC(CC)COC(=O)CS (configuration not stated),–,·,–,·,·,·
CCn1nc([N+](=O)[O-])c2c(-c3nc4ccccc4o3)c(N)n(CCCOC)c2c1=O,–,10µM,–,–,–,–
CCCc1c(C)[nH]c2ccc(C(=O)O)cc2c1=S,–,–,–,14µM,–,–
COC(=O)C1(C(C)=O)CC2=CC[C@@H]3C(=O)N(c4ccccc4)C(=O)[C@@H]3[C@@H]2Cc2ccccc2[C@@H]1C[N+](=O)[O-] (some centres not stated),–,–,–,–,–,·
CCn1c(CSc2nccn2C)nc2cc(C(=O)O)ccc21,?,–,12.6µM[fluorescent],–,15.8µM,?
COC(=O)N[C@@H](c1ccc(Br)cc1)C(C(=O)OC)C(=O)OC,–,–,–,–,–,·
O=C1CCCCCCCCCCC1,–,·,–,·,·,·
C[N+]1(C2CCC3CCC2C3O)CCCC1 (configuration not stated),–,–,–,–,16µM,–
Cc1ccc(NC(=O)CSc2ncc(S(=O)(=O)c3ccccc3)c(=O)[nH]2)cc1C,–,–,0.0003µM[quencher],–,–,–
Cc1c(C(=O)N2CCOCC2)sc2ncnc(N3CCc4ccccc4C3)c12,–,–,–,–,–,–
N#CC1=C(N)OC2=C(CC/C2=C\c2ccc(F)cc2)C1c1ccc(F)cc1 (configuration not stated),–,–,–,–,–,·
c1ccc2n[nH]nc2c1,–,·,–,–,16µM,–
COc1cccc(C2=Nn3c(nnc3-c3ccccc3C)SC2)c1,–,–,–,–,·,·
N[C@@H](CSCCCO)C(=O)O,–,–,–,·,–,·
CCOc1ccccc1C(=O)Nc1nnc(COC)s1,–,–,–,–,50µM,–
COc1ccc(C2c3c(-c4ccccc4)n[nH]c3C(=O)N2c2ccc(C(=O)O)cc2)c(OC)c1 (configuration not stated),–,–,–,·,·,–
CC(C)(C)[C@H]1C=C(C(=O)Nc2ccccc2)O[C@@H](OCc2ccc(CO)cc2)C1,–,–,–,28µM,–,–
